{"source": "PubChem BioAssay (NCATS)", "note": "Records with an inconclusive call do not appear. Calls of active or inactive are those of the source. Calls follow the shape of the dose curve; as a rule, active = well fitted inhibition curve with a large enough effect; inconclusive = small, poorly fitted or top-dose-only effect; inactive = no such curve, though single readings can be large or run the other way."}
{"system": "Zika virus NS2B-NS3 protease (unlinked)", "test": "Optimization of GU AMC qHTS for Zika virus inhibitors: Unlinked NS2B-NS3 protease assay (AID 1347151); also: nearly all actives have a fitted effect of over 80% in size", "settings": "recombinant ZIKV NS2B-NS3 protease, fluorogenic AMC substrate; series mostly up to 52.5 µM", "source_text": "Avindra Nath, Ph.D., National Institute of Neurological Disorders and Stroke (NINDS), Bethesda, MD\nRadhakrishnan Padmanabhan, Ph.D., Georgetown University (GU), Washington D.C.\nZika Virus causes congenital defects, including microcephaly and is associated with Guillain-Barre syndrome, eningoencephalitis and myelitis in infected adult. […] Using a target-based approach, we hope to establish a screening paradigm to uncover novel, cell-active NS2B-NS3 protease (Zika Virus) specific inhibitors from NCATS' collection of small molecules using qHTS.\nEarly Translation Branch (ETB)\nNational Center for Advancing Translational Sciences (NCATS), Rockville, MD\nNational Institute of Health (NIH), Bethesda, Maryland\nPadmanabhan lab provided the NS2B hydrophilic domain and NS3 protease domain in a noncovalent complex used for the unlinked assay. Control compound aprotinin is obtained from Thermo Scientific (#78432; Waltham, Massachusetts). NS2B-NS3 AMC substrate (Bz-Nle-Lys-Arg-Arg-AMC; Nle-KRR-AMC) purchased from Bachem (#I-1995; Torrance, CA). Ac-VKTGKR-AMC purchased from Genscript or Bachem, Ac-FAAGKR-AMC purchased from Genscript, Ac-GLVKRR-AMC purchased from Genscript, Ac-LKKR-AMC purchased from Genscript.\nGU AMC unlinked NS2B-NS3 protease qHTS protocol:\nBriefly, 3 microL of Zika virus unlinked NS2B-NS3 protease (25 nM for linked final concentration), in assay buffer (10 mM Tris-HCl pH 8.0 with 0.01% Tween 20) was dispensed into a 1,536-well solid-bottom black plate (Greiner Bio One, Monroe, NC). Twenty-three nL of compounds (final concentration range 7.28 nM to 114 microM) or control Aprotinin (final concentration range 3.47 nM to 114 microM) were transferred via Wako Pin-tool (Wako Automation, Richmond, VA). […] Plates were then read immediately on a ViewLux High-throughput CCD imager (PerkinElmer, Waltham, MA) equipped with standard UV fluorescence optics (340(30) nm excitation, 450(20) nm emission) then incubated (room temperature, protected from light) for 15 minutes (~20% conversion). The change in fluorescence intensity over the 15-minute reaction period was normalized against no-inhibitor and no-enzyme controls and the resulting percent inhibition data were fitted to a 4-parameter Hill equation. Aprotinin was used as the intraplate control."}
{"compound": "CC1OC(O[C@H]2C[C@@H](O)[C@]3(CO)[C@H]4[C@H](O)C[C@]5(C)[C@@H](C6=CC(=O)OC6)CC[C@]5(O)[C@@H]4CC[C@]3(O)C2)C(O)C(O)C1O", "note": "(stereo partly drawn)", "outcome": "inactive"}
{"compound": "C[C@@H]1[C@@H]2Cc3ccc(O)cc3[C@@]1(C)CCN2CCc1ccccc1", "outcome": "inactive"}
{"compound": "COC1C(O)C(C)O[C@@H](OC2CC[C@@]3(C)C4CC[C@]5(C)C(C6=CC(=O)OC6)CC[C@@]5(O)C4CC[C@@H]3C2)C1O", "note": "(stereo partly drawn)", "outcome": "inactive"}
{"compound": "CN1CC[C@@]23CCCC[C@@H]2[C@@H]1Cc1ccc(O)cc13", "outcome": "inactive"}
{"compound": "C[C@H]1[C@H]2Cc3ccc(O)cc3[C@]1(C)CCN2CCc1ccccc1", "outcome": "inactive"}
{"compound": "C=CCN1CCC2(C)c3cc(O)ccc3CC1C2C", "note": "(stereo not drawn)", "outcome": "inactive"}
{"compound": "CN1CC[C@@]23CCCCC2C1Cc1ccc(O)cc13", "note": "(stereo partly drawn)", "outcome": "inactive"}
{"compound": "C[C@@H]1O[C@@H](O[C@H]2C[C@@H](O)[C@]3(CO)C4C(CC[C@]3(O)C2)[C@@]2(O)CC[C@H](C3=CC(=O)OC3)[C@@]2(C)C[C@H]4O)[C@H](O)[C@H](O)[C@H]1O", "note": "(stereo partly drawn)", "outcome": "inactive"}
{"compound": "C[C@H]1O[C@@H](O[C@H]2[C@@H](O)C[C@@H](O[C@H]3[C@@H](O)C[C@H](O[C@H]4CC[C@@]5(C)[C@H](CC[C@@H]6[C@@H]5CC[C@]5(C)[C@@H](C7=CC(=O)OC7)CC[C@]65O)C4)O[C@@H]3C)O[C@@H]2C)C[C@H](O)[C@@H]1O", "outcome": "inactive"}
{"compound": "Cc1ccc2c(c1)[C@]13CCCC[C@@H]1[C@H](C2)N(C)CC3", "outcome": "inactive"}
{"compound": "CC(C)OC(=O)Nc1ccccc1", "outcome": "inactive"}
{"compound": "C[C@H]1O[C@@H](O[C@H]2[C@@H](O)C[C@H](O[C@H]3[C@@H](O)C[C@H](O[C@H]4CC[C@]5(C)C6CC[C@]7(C)[C@@H](C8=CC(=O)OC8)CC[C@]7(O)C6CC[C@@H]5C4)O[C@@H]3C)O[C@@H]2C)C[C@H](O)[C@@H]1O", "note": "(stereo partly drawn)", "outcome": "inactive"}
{"compound": "CC1O[C@@H](O[C@@H]2C(O)C[C@H](O[C@@H]3C(O)C[C@@H](OC4CC[C@@]5(C)C6CC[C@]7(C)C(C8=CC(=O)OC8)CC[C@@]7(O)C6CC[C@@H]5C4)OC3C)OC2C)CC(O)[C@H]1O", "note": "(stereo partly drawn)", "outcome": "inactive"}
